Compounds with a hit are over-represented: about 1.4% of the library has one in this group of screens.
VLA-4 inh: inhibition in a human VLA-4 binding assay; 0.2% of 330,000 active; AID 2557; VLA-4 expressing cells, ligand binding flow cytometry; inhibition, % (about 7 µM as worked out from the volumes in the protocol); P13612; in the data active means inhibition above about 50%
GRK2 inh: inhibitors of human GRK2 displacing RNA aptamer. inhibition of aptamer binding, % at 10 µM. bead flow cytometry, FAM-aptamer displacement from GRK2. 0.59% of 330,000 active;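 active means inhibition of aptamer binding above 40%, roughly 3 SD of noise, on plates passing a quality check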;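 further: median bead fluorescence of bound FAM aptamer so fluorescent compounds give negative values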
A3A deaminase: blocks human APOBEC3A ssDNA deamination; 0.41% of 330,000 active; AID 493011; inhibition, % at 20 µM; recombinant A3A, FAM/TAMRA ssDNA deamination fluorescence; P31941;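 active means at least 40% inhibition at 20 µM here, with at most 30% in a related deaminase screen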;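 further: plate controls were A3A with DMSO for no effect and wells lacking A3A enzyme for full effect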
Target sequence (P31941 whole entry, looked up): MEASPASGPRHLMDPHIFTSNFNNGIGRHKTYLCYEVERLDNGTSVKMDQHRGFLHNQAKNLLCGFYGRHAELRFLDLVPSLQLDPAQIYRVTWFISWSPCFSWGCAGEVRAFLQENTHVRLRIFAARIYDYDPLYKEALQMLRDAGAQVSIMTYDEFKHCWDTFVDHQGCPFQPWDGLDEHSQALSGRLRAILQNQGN
APOBEC3G inh: inhibitors of human APOBEC3G DNA deaminase. Q9HC16. recombinant A3G, ssDNA deamination FAM/TAMRA fluorescence. inhibition, % at 20 µM. 0.28% of 330,000 active. AID 493012;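 active means inhibition of at least 40% at 20 µM, with no more than 30% in the related APOBEC3A deaminase screen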;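 further: plate controls were DMSO wells with A3G for no effect and wells lacking A3G enzyme for full effect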
VLA-4 mod pick: confirmation of allosteric modulators of human VLA-4 integrin. inhibition, % at 6.7 µM. shares compounds with VLA-4 inh. 2% of 1,300 active. AID 2813. U937 cells, HUTS-21 LIBS mAb binding, flow cytometry; LDV ligand present at threefold Kd; in the data active means inhibition above about 40%;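 further: 0% = ligand without compound and 100% = no ligand background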
* = called active by the depositor; nt = no result given; ! = not active in a repeat.

SMILES	VLA-4 inh	GRK2 inh	A3A deaminase	APOBEC3G inh	VLA-4 mod pick
COCCNC(=O)c1cn(C)c(=O)c2cc(OC)c(OC)cc12	4	0	1	-4	nt
COc1ccc(C(C)=O)cc1COC(=O)CNC(=O)c1ccccc1F	-3	3	1	-3	nt
O=C1CCC(C(=O)OCC(=O)Nc2cc(Cl)ccc2F)=NN1	13	0	-4	-9	nt
COc1ccc(C(c2sc3nc(C)nn3c2O)N2CCC3(CC2)OCCO3)cc1 (stereo not drawn)	-3	3	-4	-5	nt
CC(=O)NCCc1c[nH]c2ccc(O)cc12	3	5	-2	-4	nt
CCOc1c(OC)cccc1C1CC(=O)Nc2cc3c(cc21)OCCO3 (stereo not drawn)	-10	2	-3	-5	-6
CC(C)(C)NC(=O)Cn1c(=O)oc2ccc(Cl)cc21	55*	1	-3	-6	-1
COCCN1C(=O)c2ccccc2C(C(=O)NCC2CCCO2)C1c1c[nH]c2ccccc12 (stereo not drawn)	22	0	-1	-9	nt
Cc1ccc2oc(=O)n(CC(=O)N3CCOCC3)c2c1	2	0	-2	-7	1
CSc1nc(N)nc2c1ncn2CC(=O)N[C@H](C)c1cccc2ccccc12	54*	0	-2	-2	3
CCCCN1C(=O)C(=O)c2cc(Cl)ccc21	55*	0	-2	-4	51*
CCN(CC)S(=O)(=O)c1ccc2[nH]cc(C(=O)NCCN3CCCCC3C)c(=O)c2c1 (stereo not drawn)	1	0	-1	-3	nt
COc1cc2c(c(OC)c1)C(c1cccc(OC)c1OC)CC(=O)N2 (stereo not drawn)	31	1	0	-7	0
COC(=O)c1cc(-c2ccc(C)o2)nc2ccccc12	41	7	8	9	-27
COc1ccc(NC(=S)N2CCCC(c3nc4ccc(C)cc4[nH]3)C2)c(OC)c1 (stereo not drawn)	54*	0	-3	-3	15
O=C1c2cc(S(=O)(=O)N(CCO)CCO)ccc2-c2ccc(S(=O)(=O)N(CCO)CCO)cc21	-3	4	3	-5	nt
Cc1ccc(S(=O)(=O)c2ccc(Cl)cc2)cc1S(=O)(=O)N(C)CC(=O)O	48	1	-4	-9	-3
CC1=C(C(=O)Nc2ccc(F)cc2)C(c2cccc(C)c2)n2nc(CCCO)nc2N1 (stereo not drawn)	51*	0	0	-5	-4
CCC(C)NC(=O)[C@@H]1CCCN1C(=O)C1CCN(S(=O)(=O)c2ccc(C)cc2)CC1 (stereo partly drawn)	53*	4	2	-6	-2
CCn1c(SCC(=O)NCc2ccc3c(c2)OCO3)nnc1-c1cccs1	7	1	-2	-4	nt
O=C(c1cc(-c2ccc(Cl)cc2)n(-c2ccc(Cl)cc2)n1)N1CCOCC1	92*	4	4	-3	5
O=C(N/N=C\c1cccnc1)c1cc(-c2ccc(Cl)s2)[nH]n1	55*	0	0	-2	8
c1ccc(-c2sc3ccccc3c2-c2ccc(OCCN3CCOCC3)cc2)cc1	6	2	-5	-6	-5
Nc1nccnc1C(=O)OCC(=O)C12CC3CC(CC(C3)C1)C2	4	0	0	-6	nt
Cc1ccc2oc(=O)c(/C=C(\O)c3ccco3)nc2c1	-5	0	-6	-8	nt
SMILES	VLA-4 inh	GRK2 inh	A3A deaminase	APOBEC3G inh	VLA-4 mod pick
COc1ccccc1OCC(O)CN1CCN(CC(=O)Nc2c(C)cccc2C)CC1 (stereo not drawn)	51*!	0	-5	-5	-51
CCN(CC)CCOC(=O)c1ccc([N+](=O)[O-])cc1	2	0	-1	-2	nt
O=C(c1cc(COc2c(F)cccc2F)on1)N1C[C@H]2CC[C@H]1C2	-9	1	-3	-8	nt
COc1ccccc1-c1sc2ccccc2c1-c1ccc(OCCN2CCOCC2)cc1	nt	1	3	1	0
O=C(c1cc(Br)ccc1Cl)N1CCN(c2ccc(N3CCOCC3)nn2)CC1	51*	0	-1	-6	3
CC(=O)OCCn1c2nc(=O)[nH]c(=O)c-2nc2cc(C)c(C)cc21	-20	0	-33	7	nt
Nc1ccc(S(=O)(=O)Nc2ncccn2)cc1	-2	0	-1	-9	nt
O=C1N[C@H](C(=O)O)CS1	54*	1	-6	-5	5

Bioassay records from PubChem.
